Assay outcomes (PubChem BioAssay)
L3MBTL1 inh = L3MBTL1 (human) inhibition; Q9Y468; hit rate 0.66% among 230,000; Potency, µM (doses to about 57.1 µM), for the others: top-dose activity, negative = inhibition, most hits filed as inhibitors; AID 485360; AlphaScreen L3MBTL1–H3K9me1 peptide binding; note: % is set by controls: 0 for no effect and ±100 for the full control effect; nearly all actives have a fitted effect of over 60% in size
Target sequence (Q9Y468 whole entry, looked up): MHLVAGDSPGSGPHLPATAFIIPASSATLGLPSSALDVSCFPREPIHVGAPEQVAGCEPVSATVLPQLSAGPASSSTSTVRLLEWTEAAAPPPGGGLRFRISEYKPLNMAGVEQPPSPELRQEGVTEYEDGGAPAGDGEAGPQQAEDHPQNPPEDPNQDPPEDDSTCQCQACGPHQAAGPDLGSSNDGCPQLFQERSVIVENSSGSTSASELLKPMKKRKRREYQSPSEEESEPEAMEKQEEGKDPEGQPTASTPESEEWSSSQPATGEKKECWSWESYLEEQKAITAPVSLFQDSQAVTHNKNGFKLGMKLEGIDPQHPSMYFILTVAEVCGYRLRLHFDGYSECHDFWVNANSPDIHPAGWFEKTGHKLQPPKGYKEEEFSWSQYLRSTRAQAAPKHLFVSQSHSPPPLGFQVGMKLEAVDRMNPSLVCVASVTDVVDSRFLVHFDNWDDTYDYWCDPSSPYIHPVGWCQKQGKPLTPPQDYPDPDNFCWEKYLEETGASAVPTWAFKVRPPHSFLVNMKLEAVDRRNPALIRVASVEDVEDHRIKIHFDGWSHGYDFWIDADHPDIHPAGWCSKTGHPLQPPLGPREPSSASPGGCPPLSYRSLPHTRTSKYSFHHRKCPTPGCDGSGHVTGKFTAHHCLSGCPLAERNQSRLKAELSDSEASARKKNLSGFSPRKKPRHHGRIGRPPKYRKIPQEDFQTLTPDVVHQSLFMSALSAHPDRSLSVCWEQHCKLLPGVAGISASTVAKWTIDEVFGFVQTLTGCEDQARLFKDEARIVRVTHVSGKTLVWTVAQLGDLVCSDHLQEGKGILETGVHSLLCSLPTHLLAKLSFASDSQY
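AlphaScreen assay: L3MBTL1 (50 nM final) was preincubated 30 min at room temperature with biotinylated H3(1-15)K9me1 peptide (75 nM final), then 30 min with library compounds; streptavidin donor and nickel chelate acceptor beads (10 ug/mL final) added, 30 min dark.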
HTT aggregate = reduces HttQ103-GFP aggregates in PC12 cells. AID 1688. hit rate 1.1% among 220,000. Potency, µM (doses to about 46.1 µM), for the others: at the top dose activity change, negative = inhibition, usual class: inhibitors. PC12 HttQ103-GFP aggregates, Acumen cytometry, 40 h; note: % is set by controls: 0 for no effect and ±100 for the full control effect; nearly all actives have a fitted effect of over 60% in size
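Steps: seed 1500 PC12 HTTQ103-GFP cells/well; add tebufenozide, 100 nM final; add compound titration; add ATPLite reagent; quantify GFP aggregates by laser scanning cytometry.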
HTT ATP protect = Huntington cell model cytoprotection by ATP luminescence; PC12 HTT-Q103 induced, cytoprotection, ATP luminescence, 40 h; Potency, µM (titrated, usually from 56.4 µM), for inactives: cytoprotection (ATP increase), most hits filed as activators; hit rate 0.14% among 230,000; note: % of control where 0% means no effect; nearly all actives have a fitted effect of over 45% in size
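Huntington model: PC12 line, ecdysone-inducible HTTQ103 exon1–GFP, tebufenozide 100 nM. Test articles in a dose series. Endpoint luminescence from cellular ATP.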
KDM4E inh = blocks human JMJD2E demethylase activity. B2RXH2. hit rate 1.6% among 230,000. Potency, µM (highest dose often 57.1 µM), without a hit: top-dose activity change, negative = inhibition, usual class: inhibitors. JMJD2E catalytic domain, FDH-coupled NADH fluorescence (FDH is formaldehyde dehydrogenase);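 note: 0% = wells with enzyme and -100% = buffer wells without enzyme; nearly all actives have a fitted effect of over 50% in size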
The depositor's hits bear a star; ? = inconclusive; · = no result shown; [ ] = remark or other dose. Only some compounds are listed: those with a hit (about 1.8% of all), similar ones and a draw of the others. Unless noted, calls come from the whole dose curve; as a rule, active = well fitted curve in the direction sought with a large enough effect; inconclusive = small, poorly fitted or top-dose-only effect, or another doubt; inactive = no such curve, though single readings can be large; an effect the other way counts as inactive or inconclusive. Potency is the fitted concentration of half-maximal effect.

SMILES	L3MBTL1 inh	HTT aggregate	HTT ATP protect	KDM4E inh
COc1ccc(-c2c[n+](CC(=O)c3cccs3)c3n2CCC3)cc1	2%	-17%[9.22 µM]	15%[10 µM]	-2%
N#C/C(=C\c1ccc(-c2ccc(C(=O)O)cc2)o1)c1nc2ccccc2[nH]1	-9%	3%[9.22 µM]	-17%[10 µM]	28µM*
Cc1cc(=O)[nH]c(SCC(=O)Nc2cccc3ccccc23)c1C#N	·	3.2µM*	20%	?
COc1ccc(CCn2c(O)cc3nn(-c4nc5ccccc5s4)c(=O)c-3c2C)cc1	?	35%[9.22 µM]	10%[10 µM]	28µM*
CSc1nc(N(CCO)CCO)c2sc3nc(-c4ccco4)c4c(c3c2n1)CCC4	2.5µM*	?	8%[0.074 µM]	7%
CCN(CC)c1ccc2nc3ccccc3[n+](CC)c2c1	20µM*	·	·	·
Cc1cccc(CNc2ncnc3ccc(-c4cccc(C#N)c4)cc23)c1	·	·	-10%	?
COc1ccc2nc(C)cc(SCC(=O)N/N=C/c3cccc4ccccc34)c2c1	1%	-4%	11%[10 µM]	-26%
O=C1CCC=C1[C@@H](O)CCc1ccccc1	·	·	-1%[10 µM]	·
Cc1ccc2[nH]c(=O)c(C(c3nnnn3C3CCCC3)N3CCCc4ccccc43)cc2c1 (stereo not drawn)	10%	35µM*	9%[10 µM]	?
CC1(C)OC(c2ccccc2)=C/C(=C\C=N\NC(=O)c2ccncc2)O1	-29%	-6%[9.22 µM]	24%[10 µM]	22µM*
O=c1c(O[C@@H]2O[C@H](CO)[C@@H](O)[C@H](O)[C@H]2O)c(-c2ccc(O)cc2)oc2cc(O)cc(O)c12	0%	·	·	·
NC(=S)NCCC[C@@H](N)C(=O)O	·	·	7%[1.9 µM]	·
Cc1cccc(C)c1NC(=O)c1c(-c2ccccc2)noc1C	5%	?	-7%	-3%
COC(=O)CN1C(=O)N/C(=C/c2ccc(C)o2)C1=O	·	-7%	?	?
Cc1ccc(C(C)C)c(OCc2ccc(C(=O)N/N=C/c3cccc(O)c3O)cc2)c1	-18%	-11%	7%[0.074 µM]	4.5µM*
c1ccc(-c2cn(-c3ccccc3)c3[n+]2CCS3)cc1	7%	?	-48%	11%
COC(=O)[C@H](COC(C)(C)C)NC(=O)O[C@@H]1C(=O)c2cc(Br)ccc2O[C@H]1c1ccc2c(c1)OCO2	·	·	20%	10%
COc1ccc(C(=O)C(c2ccccc2)N2CCOCC2)cc1 (stereo not drawn)	46%	0%	14%[10 µM]	-7%
CN(C)c1ccc(/C=C(/NC(=O)c2ccccc2)C(=O)N/N=C/c2ccc([N+](=O)[O-])c(O)c2)cc1	32µM*	-3%	13%[10 µM]	1%
O=C(Cn1nc2ccccc2n1)N/N=C/c1cc(Cl)cc([N+](=O)[O-])c1O	-5%	?	22%[10 µM]	?
CCCCN(CCCC)S(=O)(=O)c1ccc(C(=O)Nc2nnc(COC)o2)cc1	21%	11µM*	-81%	?
Cc1cc2nc3c(=O)[nH]c(=O)nc-3n(CC(O)C(O)C(O)CO)c2cc1C (stereo not drawn)	·	?	26%	?
FC(F)(F)c1ccccc1-c1cc(NCc2cccnc2)ncn1	·	·	7%	·
CCOc1cc(C2C3=C(CCCC3=O)NC3=C2C(=O)CCC3)ccc1OCCO	·	-3%	-11%[0.074 µM]	32µM*
SMILES	L3MBTL1 inh	HTT aggregate	HTT ATP protect	KDM4E inh
CC(=O)c1ccc(NC(=O)OCCN2CCN(Cc3ccccc3)CCC2=O)cc1	·	·	-25%	·
COc1cc(C2CC(=O)N3CN(Cc4ccco4)CSC3=C2C#N)ccc1OCc1ccccc1 (stereo not drawn)	-13%	-12%	-7%	?
C/C(=N/O)c1ccccn1	5%	3%	-19%	18µM*
S=c1[nH]nc(-c2ccccn2)n1/N=C/c1ccco1	20µM*	-9%[9.22 µM]	0%[10 µM]	-8%
O=c1[nH]n(-c2cccc3cccnc23)c(=O)c2ccccc12	2%	3%	18%	-5%
CC[C@]1(O)C[C@H]2CN(CCc3c([nH]c4ccccc34)[C@](C(=O)OC)(c3cc4c(cc3OC)N(C=O)[C@H]3[C@@](O)(C(=O)OC)[C@H](OC(C)=O)[C@@]5(CC)C=CCN6CC[C@]43[C@H]65)C2)C1	·	·	-77%[1.9 µM]	·
CCN(CC)c1ccc(NC(=O)CSc2ccsc2[N+](=O)[O-])c(C)c1	?	?	14%[10 µM]	3%
O=C(/C=C/c1cccs1)NC(=S)NNC(=O)c1ccccc1O	35µM*	7%[9.22 µM]	0%[10 µM]	?
